Hit rate of the full screen: of about 420,000 compounds, about 50,000 (12%) were called active. A call without a number means that no potency is given here. Inconclusive results (about 26%) are left out. This excerpt belongs to a sample that is enriched for actives. Values without a mark were called inactive. Calls follow the shape of the dose curve; as a rule, active = well fitted inhibition curve with a large enough effect; inconclusive = small, poorly fitted or top-dose-only effect; inactive = flat fitted curve, though single readings scatter.
assay: qHTS for Inhibitors of human tyrosyl-DNA phosphodiesterase 1 (TDP1): qHTS in cells in presence of CPT; conditions: chicken DT40 Tdp1-/-;hTDP1 cells + 20 nM CPT, ATP luminescence, 48 h; series mostly up to 46.2 µM; also: nearly all actives have a fitted effect of over 55% in size
Outline: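 Cell growth measured by CellTiter-Glo luminescence after a minimum 48 h, 37 C compound exposure with 20 nM CPT in Tdp1-knockout DT40 cells stably expressing hTDP1, seeded 400/well; qHTS titration format.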
Potency is read from the fitted curve at half-maximal effect.

| SMILES | Potency | activity change, negative = growth inhibition |
| --- | --- | --- |
| COc1ccc(S(=O)(=O)N(C)CC(=O)NCCCN2CCOCC2)cc1Cl | inactive |  |
| CC(=O)Nc1ccccc1-c1nc(CNC(=O)c2ccc(Cl)cc2)c(C)o1 | inactive |  |
| CCOC(=O)N1CCN(C(=O)COC(=O)c2cccc(S(C)(=O)=O)c2)CC1 | inactive |  |
| COc1ccc2ccccc2c1CNCc1ccccn1 | inactive |  |
| CCOC(=O)c1ccc(NC(=O)Cn2cnc3cc(C)c(C)cc32)cc1 | 1.16 µM (active) |  |
| COc1ccccc1N(CC(=O)Nc1ccccc1C(=O)N1CCCC1)S(C)(=O)=O | inactive |  |
| CC(=O)Nc1nc(N(C)C)nc(N(C)C)n1 | inactive |  |
| CC(=O)c1ccc(-c2cnc3c(NC=O)cc(-c4cccc(NS(C)(=O)=O)c4)cn23)cc1 | 23.1 µM (active) |  |
| CC(C)N1CCc2c(sc(NC(=O)Cc3ccccc3)c2C#N)C1 | inactive |  |
| CCCCN1C(=O)C(CC(=O)NCc2cccs2)CC(C(=O)N2CCOCC2)=C1C (stereo not drawn) | inactive |  |
| CCc1ccc2oc(-c3ccc(NC(=O)c4cc5ccccc5o4)cc3)nc2c1 | inactive |  |
| CCOc1cnc(-c2c(-c3ccccc3Cl)noc2C)o1 | inactive |  |
| CCNC(=O)N1c2ccccc2Sc2ccccc21 | inactive |  |
| CCc1nc2c(=O)[nH]cnc2o1 | inactive |  |
| O=C(O)CC/C(=C\c1cc2c(cc1Br)OCO2)c1nc2ccccc2s1 | inactive |  |
| Cc1[nH]n(-c2cccc(Cl)c2)c(=O)c1-c1ccc(Cl)cc1 | 16.4 µM (active) |  |
| CCC(=O)N1c2ccc(S(=O)(=O)CCC(=O)N3CCN(c4ccccc4)CC3)cc2CC1C (stereo not drawn) | inactive |  |
| COCC(=O)Nc1c(I)c(C(=O)NCC(O)CO)c(I)c(C(=O)N(C)CC(O)CO)c1I (stereo not drawn) | inactive |  |
| CCCn1c(C)cc(/C=C(\C#N)C(=O)OCC(=O)N(C)c2c(N)n(Cc3ccccc3)c(=O)[nH]c2=O)c1C | inactive |  |
| N#C/C=C(/c1ccc(F)cc1)N1CCOCC1 | inactive |  |
| O=C(CSCc1c(Cl)cccc1Cl)NN1C(=O)c2ccccc2C1=O | inactive |  |
| COc1ccc(C)cc1NC(=O)CN(C)S(=O)(=O)c1ccc2c(c1)n(C)c(=O)c(=O)n2C | inactive |  |
| Fc1cccc(-n2ncc3c2ncn2nc(-c4ccccc4Cl)nc32)c1 | inactive |  |
| C[C@@H]1CN([C@H](C)CO)C(=O)CCCn2cc(nn2)CO[C@H]1CN(C)S(=O)(=O)c1ccc(Oc2ccccc2)nc1 | inactive |  |
| Cc1cccc(CSc2nnc(NC(=O)CSc3nnc(C)s3)s2)c1 | inactive |  |
| CCOc1ccc(NS(=O)(=O)c2ccc(C(=O)NCC(c3ccccc3OC)N3CCCC3)cc2)cc1 (stereo not drawn) | 29.1 µM (active) |  |

| SMILES | Potency | activity change, negative = growth inhibition |
| --- | --- | --- |
| CCCCN1C(=O)C(=O)N(CC(=O)Nc2cccc(C(C)=O)c2)C1=O | inactive |  |
| Cc1ccccc1NC(=O)NCC1CCN(Cc2cccc(Cl)c2)CC1 | inactive |  |
| CC(NC(=O)Nc1ccc2c(c1)OCO2)c1ccncc1 (stereo not drawn) | inactive |  |
| CCC(=O)N1CCCC1(C)C(=O)Nc1ccc2c(c1)CCN2C(C)=O (stereo not drawn) | inactive |  |
| COCC(C)NS(=O)(=O)c1ccc(N2CCCCS2(=O)=O)cc1 (stereo not drawn) | inactive |  |
| COc1ccc(C(=O)NC(=S)Nc2ccccc2N2CCN(S(C)(=O)=O)CC2)cc1OC | 12.6 µM (active) |  |
| CCOc1ccc(CN(C)C(=O)c2ccc(=O)[nH]c2)cc1 | inactive |  |
| CCc1cc(=O)oc2cc(C)cc(OCC(=O)N3CCC[C@@H]3C(=O)O)c12 | inactive |  |
| O=C(COc1ccccc1)N1CCN=C1SCc1cccc(F)c1 | inactive |  |
| Cc1ccc(/C=C2\SC(=S)N(CCC(=O)Nc3ccc(O)cc3)C2=O)cc1 | inactive |  |
| COc1ccc2oc(-c3cccc(NC(=O)CSc4ccc(Cl)cc4)c3)nc2c1 | 20.6 µM (active) |  |
| Cc1ccc(C(=O)NC2CCN(C(=O)Nc3ccccc3Cl)CC2)cc1 | inactive |  |
| CNc1cncc(-c2cccc(C(=O)N3CCOCC3)c2)n1 | inactive |  |
| C=CCCC(=O)N1C[C@H]2CON(C)[C@H]2C[C@H]1c1cccc(Nc2ccccc2)c1 | inactive |  |
| Cc1ccc(Nc2ccc(C(N)=O)cc2[N+](=O)[O-])cc1 | inactive |  |
| Cn1c(CNC(=O)C(C)(C)C)nc2ccccc21 | inactive |  |
| COc1ccccc1C1=Nc2cccc3cccc(c23)N1 | 5.17 µM (active) |  |
| CCCC12CN3CC(C)(CN(C1)C3c1ccccc1Cl)C2=O (stereo not drawn) | inactive |  |
| Cn1cccc1C(=O)N1CCC2(CC1)CN(c1cccc(-c3ccccc3)c1)C2 | 18.4 µM (active) |  |
| CCOC(=O)N1CCc2c(sc3c2C(=O)NC(c2ccccc2F)N3)C1 (stereo not drawn) | 20.6 µM (active) |  |
| O=C(OCc1ccc([N+](=O)[O-])cc1)C1CC(=O)N(Cc2ccccc2Cl)C1 (stereo not drawn) | inactive |  |
| Cc1ccc(N=C2SCCCN2C(=O)c2cccc(N3C(=O)CCC3=O)c2)cc1Cl | inactive |  |
| CC(C)(C)NC(=O)Cn1c(SCC(=O)Nc2nccs2)nc2ccccc21 | inactive |  |
| CC(C)NC(=O)Nc1ccc2c(c1)C(=O)N([C@H](C)CO)C[C@H](C)[C@@H](CN(C)Cc1ccc(C(F)(F)F)cc1)OCCCC[C@@H](C)O2 | 13 µM (active) |  |
| CCN1N=C(c2ccccc2)CCC1=O | inactive |  |
| O=C(Oc1ccc(Br)cc1C(=S)N1CCOCC1)c1cccc([N+](=O)[O-])c1 | inactive |  |

| SMILES | Potency | activity change, negative = growth inhibition |
| --- | --- | --- |
| Cc1ccc(OCCNC(=O)CCNS(=O)(=O)c2ccc(Br)cc2)cc1 | inactive |  |
| Cc1cc(C(=O)N2CCCC2(C)C(=O)O)c(C)o1 (stereo not drawn) | inactive |  |
| COc1cccc(/C=C2\SC(=S)N(CCCC(=O)N3CCOCC3)C2=O)c1 | 18.4 µM (active) |  |
| Cc1cccc(NC(=O)COC(=O)c2ccccc2OCc2cccc(Br)c2)c1 | 17.8 µM (active) |  |
| COc1ccc(NC(C)=O)cc1NC(=O)CN1CCN(c2ccccn2)CC1 | inactive |  |
| Cc1cc(C)c(CN2CCN(C(=O)Cn3ccc(NC(=O)OCc4ccccc4)nc3=O)CC2)c(C)c1 | 5.17 µM (active) |  |
| COCCc1nn2c(=O)cc(COC(=O)c3cc(OC)c(OC)c(OC)c3)nc2s1 | inactive |  |
| CCCCC/C=C\CC1OC1CCCCCCCC(=O)O (stereo not drawn) |  | 0.0245% [at 0.628 µM] |
| COc1ccc(S(=O)(=O)N2CCOC2CNC(=O)C(=O)NCc2ccncc2)cc1OC (stereo not drawn) | inactive |  |
| CCOc1ccc(C(=O)NC2CCN(C(=O)Nc3ccccc3OC)CC2)cc1 | inactive |  |
| CCOc1cc2c(Cl)ncnc2c(OCC)c1OCC | inactive |  |
| CCCNC(=O)c1ccc2c(c1)ncn2-c1ccc(C)cc1C | 16.4 µM (active) |  |
| CCN(CC(=O)NCc1ccco1)S(=O)(=O)c1ccc(F)cc1 | inactive |  |
| O=C(Nc1ccc(N2CCN(C(=O)C3CC3)CC2)cc1)c1cccs1 | inactive |  |
| CNC(=O)C1CC(=O)N(c2ccc(OCC(=O)Nc3ccccc3C)cc2)C1 (stereo not drawn) | inactive |  |
| COCCCNc1nc2c(-c3cccc(C)c3)nnn2c2ccc(Cl)cc12 | 11.6 µM (active) |  |
| CCN(CC(=O)NCc1cccs1)C(=O)c1cccc(S(=O)(=O)Nc2ccccc2OC)c1 | inactive |  |
| O=C(COc1ccc(Cl)cc1)Nc1ccc(-c2nc3cc(Cl)ccc3o2)c(O)c1 | inactive |  |
| Cc1ccc(N(CC(=O)NCC2CCCO2)C(=O)CNS(=O)(=O)c2ccc(Cl)cc2)cc1 (stereo not drawn) | inactive |  |
| S=C(Cc1ccc(Cl)cc1)N1CCOCC1 | inactive |  |
| O=C(c1cccc([N+](=O)[O-])c1)N1CCN(C(=O)c2ccco2)CC1 | inactive |  |
| COc1ccc(C2OC(=O)CC2C(=O)NC(C)C)cc1 (stereo not drawn) | inactive |  |
| Cc1cccc(N2CCN(C3=C(c4ccccc4)C(=O)c4ccccc43)CC2)c1C | 7.31 µM (active) |  |
| COc1ccc(N2CCN(CCCNC(=O)C3CCN(S(=O)(=O)N4CCOCC4)CC3)CC2)cc1 | inactive |  |
| Cn1nc(C(F)(F)F)c2cc(NC(=O)OCC(C)(C)C)sc21 | inactive |  |
| COc1ccc(Cl)cc1NC(=O)NC(C)C(C)(C)C (stereo not drawn) | inactive |  |

| SMILES | Potency | activity change, negative = growth inhibition |
| --- | --- | --- |
| CCOc1ccc(CC(=O)NCCS(=O)(=O)N2CCN(c3ccccc3)CC2)cc1 | inactive |  |
| Cc1cc2cc3c(N)[nH]nc3nc2cc1C | inactive |  |
| Cn1c2ccccc2c(=O)c2c(=O)n(Cc3ccco3)c(COc3ccccc3)nc21 | 18.4 µM (active) |  |
| O=C(CC1C(=O)NCCN1Cc1ccc(-c2ccccc2)cc1)NCC1CCOCC1 (stereo not drawn) | inactive |  |
| Cc1ccc(C)c(S(=O)(=O)N2CCCOC2CNC(=O)C(=O)NC2CCCCC2)c1 (stereo not drawn) | inactive |  |
| O=C(NCCc1ccccn1)c1nc(Cn2cc([N+](=O)[O-])cn2)no1 | inactive |  |
| Cn1cccc1C(=O)OCC(=O)c1ccc(Br)s1 | inactive |  |
| Cc1c(NC(=O)C(C)Oc2cccc(Cl)c2)c(=O)n(-c2ccccc2)n1C (stereo not drawn) | inactive |  |
| O=C1N[C@H](Cc2c[nH]c3ccccc23)COC(=O)[C@H](Cc2ccc(F)cc2)C/C=C\C[C@H]1CC(=O)N(CCO)Cc1ccccc1 | 23.1 µM (active) |  |
| Oc1cccc2ccc(/C=C/c3ccc(Br)s3)nc12 | inactive |  |
| CCn1ccnc1CN(C)C(=O)c1cc(COc2ccc(-n3cncn3)cc2)on1 | inactive |  |
| Cc1nc2ccccn2c(=O)c1NC(=O)c1c(F)cccc1F | inactive |  |
| Nc1cc(N)nc(SCc2cccc(F)c2)n1 | inactive |  |
| CC(C)N1C(=O)c2ccccc2NC(=O)C1C(=O)NCc1cccs1 (stereo not drawn) | inactive |  |
| COCCN(C(=O)c1ccco1)c1nnc(-c2ccc(OC)cc2)s1 | inactive |  |
| Cc1ccc(N/C(N)=N/c2nc(C(F)(F)F)cc(C(F)(F)F)n2)cc1 | inactive |  |
| Cc1c(C)c(C)c(S(=O)(=O)N2CCC3(CC2)OCCO3)c(C)c1C | inactive |  |
| CC1CCCN(Cc2nc3c(c(=O)n(C)c(=O)n3C)n2CC(=O)c2ccccc2)C1 (stereo not drawn) | 23.1 µM (active) |  |
| Cc1ccc(OCc2cc(C(=O)N(C)CCc3ccccc3)no2)cc1C | inactive |  |
| CSc1ccc(CN(C)CC(=O)NCc2ccc(F)cc2)cc1 | inactive |  |
| CCC(C)CN1CCC(CO)(Cc2ccccc2Cl)CC1 (stereo not drawn) | inactive |  |
| Cc1cccc(NC(c2cccc(F)c2)c2ccc3ccc(C)nc3c2O)n1 (stereo not drawn) | 8.2 µM (active) |  |
| CCOC(=O)c1c(NC(=O)COC(=O)c2ccc(S(=O)(=O)C(F)F)cc2)sc(C(=O)N(C)C)c1C | inactive |  |
| COc1cc(N=Cc2c(O)c3ccccc3oc2=O)c(OC)cc1Cl | inactive |  |
| COc1cc(NC(=O)c2[nH]cnc2C(N)=O)cc(C(=O)Nc2cccc(C(F)(F)F)c2)c1 | 20.6 µM (active) |  |

Source: PubChem BioAssay AID686979 (National Center for Advancing Translational Sciences (NCATS), 2013)
